# According to PubChem BioAssay AID1159580 (chemical genetic matrix, 2015):
# The campaign covered roughly 5,500 compounds. About 2,000 (36%) were called active. Another 18% or so got no clear call; they are omitted. The list shows a part of the results. A number with no mark means an inactive call. No stated cut-off is given here; in the data, active means normalized growth mostly below about 0.91 (no sharp cut-off); inconclusive means no clear call, values can overlap the other calls; inactive means mostly above about 0.92.
# Test: chemical genetic growth profiling, strain panel (AID 1159580);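 further: tested at 20 µM; growth read once vehicle control cultures reached saturation at 30 °C; 1 = growth at the plate median or of vehicle wells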
# Conditions: S. cerevisiae deletion strains, growth OD
structure (smiles),measurement,setting,value
COC(=O)C1=C(Nc2ccccc2NS(=O)(=O)c2ccc(C(F)(F)F)cc2Cl)CSC1,normalized growth,"locus YAR019C, strain CDC15, stronger effect = lower value",0.977
same,normalized growth,"locus YBL105C, strain PKC1, stronger effect = lower value",0.983
same,normalized growth,"locus YBR135W, strain CKS1, stronger effect = lower value",0.976
same,normalized growth,"locus YBR136W, strain MEC1, stronger effect = lower value",0.978
same,normalized growth,"locus YBR160W, strain CDC28, stronger effect = lower value",0.977
same,normalized growth,"locus YDL017W, strain CDC7, stronger effect = lower value",0.973
same,normalized growth,"locus YDL028C, strain MPS1, stronger effect = lower value",0.976
same,normalized growth,"locus YDL101C, strain DUN1, stronger effect = lower value",0.962
same,normalized growth,"locus YDL108W, strain KIN28, stronger effect = lower value",0.985
same,normalized growth,"locus YDL132W, strain cdc53, stronger effect = lower value",0.984
same,normalized growth,"locus YDL214C, strain PRR2, stronger effect = lower value",0.939
same,normalized growth,"locus YDR052C, strain DBF4, stronger effect = lower value",0.987
same,normalized growth,"locus YDR054C, strain cdc34, stronger effect = lower value",0.995
same,normalized growth,"locus YDR226W, strain ADK1, stronger effect = lower value",0.972
same,normalized growth,"locus YDR477W, strain SNF1, stronger effect = lower value",0.947
same,normalized growth,"locus YER123W, strain YCK3, stronger effect = lower value",0.944
same,normalized growth,"locus YER133W, strain GLC7, stronger effect = lower value",0.966
same,normalized growth,"locus YFL009W, strain cdc4, stronger effect = lower value",0.985
same,normalized growth,"locus YFL029C, strain CAK1, stronger effect = lower value",0.973
same,normalized growth,"locus YFR003C, strain YPI1, stronger effect = lower value",0.984
same,normalized growth,"locus YFR019W, strain FAB1, stronger effect = lower value",0.976
same,normalized growth,"locus YFR028C, strain CDC14, stronger effect = lower value",0.964
same,normalized growth,"locus YGR040W, strain KSS1, stronger effect = lower value",0.933
same,normalized growth,"locus YGR052W, strain FMP48, stronger effect = lower value",1.03
same,normalized growth,"locus YGR092W, strain DBF2, stronger effect = lower value",0.957
same,normalized growth,"locus YHR030C, strain SLT2, stronger effect = lower value",0.977
same,normalized growth,"locus YHR079C, strain IRE1, stronger effect = lower value",0.97
same,normalized growth,"locus YHR082C, strain KSP1, stronger effect = lower value",1.02
same,normalized growth,"locus YHR205W, strain SCH9, stronger effect = lower value",0.972
same,normalized growth,"locus YIL147C, strain SLN1, stronger effect = lower value",0.987
same,normalized growth,"locus YJL095W, strain BCK1, stronger effect = lower value",0.985
same,normalized growth,"locus YJL128C, strain PBS2, stronger effect = lower value",0.919
same,normalized growth,"locus YJL157C, strain FAR1, stronger effect = lower value",0.949
same,normalized growth,"locus YJR016C, strain ILV3, stronger effect = lower value",0.972
same,normalized growth,"locus YJR066W, strain TOR1 (second series), stronger effect = lower value",0.942
same,normalized growth,"locus YJR066W, strain TOR1, stronger effect = lower value",1.03
same,normalized growth,"locus YKL048C, strain ELM1, stronger effect = lower value",0.945
same,normalized growth,"locus YKL067W, strain YNK1, stronger effect = lower value",0.959
same,normalized growth,"locus YKL101W, strain HSL1, stronger effect = lower value",0.932
same,normalized growth,"locus YKL193C, strain SDS22, stronger effect = lower value",0.975
same,normalized growth,"locus YKL203C, strain TOR2, stronger effect = lower value",1.01
same,normalized growth,"locus YLR113W, strain HOG1, stronger effect = lower value",0.84 (active)
same,normalized growth,"locus YLR133W, strain CKI1, stronger effect = lower value",0.937
same,normalized growth,"locus YLR403W, strain SFP1, stronger effect = lower value",0.903
same,normalized growth,"locus YML070W, strain DAK1, stronger effect = lower value",0.928
same,normalized growth,"locus YMR001C, strain CDC5, stronger effect = lower value",0.977
same,normalized growth,"locus YMR205C, strain PFK2 (second series), stronger effect = lower value",0.952
same,normalized growth,"locus YMR277W, strain FCP1, stronger effect = lower value",0.985
same,normalized growth,"locus YNL006W, strain LST8, stronger effect = lower value",0.989
same,normalized growth,"locus YNL020C, strain ARK1, stronger effect = lower value",0.951
same,normalized growth,"locus YNL161W, strain CBK1, stronger effect = lower value",0.977
same,normalized growth,"locus YNL183C, strain NPR1, stronger effect = lower value",0.966
same,normalized growth,"locus YNL207W, strain RIO2, stronger effect = lower value",0.967
same,normalized growth,"locus YNL222W, strain SSU72, stronger effect = lower value",0.978
same,normalized growth,"locus YNL307C, strain MCK1 (second series), stronger effect = lower value",0.953
same,normalized growth,"locus YOL078W, strain AVO1, stronger effect = lower value",0.975
same,normalized growth,"locus YOL136C, strain PFK27, stronger effect = lower value",0.935
same,normalized growth,"locus YOR061W, strain CKA2, stronger effect = lower value",0.955
same,normalized growth,"locus YOR119C, strain RIO1, stronger effect = lower value",1.02
same,normalized growth,"locus YOR231W, strain MKK1, stronger effect = lower value",0.91
same,normalized growth,"locus YOR329C, strain SCD5, stronger effect = lower value",0.985
same,normalized growth,"locus YPL031C, strain PHO85, stronger effect = lower value",0.971
same,normalized growth,"locus YPL153C, strain RAD53, stronger effect = lower value",0.948
same,normalized growth,"locus YPL204W, strain HRR25, stronger effect = lower value",0.936
same,normalized growth,"locus YPL209C, strain IPL1, stronger effect = lower value",0.975
same,normalized growth,"locus YPL256C, strain CLN2, stronger effect = lower value",0.918
same,normalized growth,"locus YPR025C, strain CCL1, stronger effect = lower value",0.982
same,normalized growth,"locus YPR106W, strain ISR1, stronger effect = lower value",0.943
same,normalized growth,"locus YPR111W, strain DBF20, stronger effect = lower value",0.979
same,normalized growth,"strain NNK1, stronger effect = lower value",0.971
same,normalized growth,"strain TSCII, stronger effect = lower value",0.978
